KAT2A inh = GCN5L2 (KAT2A) acetyltransferase inhibition. Q92830. GCN5L2 HAT assay, ThioGlo1 CoA-SH fluorescence. Potency, µM (doses to about 58.9 µM), for inactives: top-dose activity change, negative = inhibition, actives largely listed as inhibitors. actives 0.21% (n = 390,000); further: on the % scale 0 is the no-effect control and ±100 the full control effect
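Free CoA generated was detected with ThioGlo1 (50uM) fluorescence at Ex340nm/Em540nm, read immediately and after 20 min at room temperature. Enzyme, 20 nM in HEPES pH 7.5 buffer, saw compounds 15 min before adding 75uM H3(1-25) peptide and 70uM acetyl-CoA.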
GLP1R cytotox = cytotoxic in the GLP-1 receptor inverse agonist counter-screen | actives 0.13% (n = 410,000) | Potency, µM (doses to about 38.3 µM), for the others: at the top dose activity change, negative = inhibition, most hits filed as inhibitors | HEK293 cAMP-luciferase reporter cells, luminescence, 24 h;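 further: loss of luciferase light is scored as toxicity; on the % scale 0 is the no-effect control and ±100 the full control effect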
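Compound-treated cells are incubated 24 hr at 37 deg C under 5% CO2 after a 12 hour attachment period, then luciferase detection reagent is added and luminescence is measured following 12 min at room temperature; lowered signal indicates toxicity.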
RGS4 inhibitor = blocks human RGS4-accelerated GTP hydrolysis. Potency, µM (series often up to 114 µM), without a hit: at the highest dose activity change, negative = inhibition, usual class: inhibitors. P49798. actives 0.039% (n = 390,000). Transcreener GDP fluorescence polarization, RGS4-accelerated GTP hydrolysis; further: on the % scale 0 is the no-effect control and ±100 the full control effect; nearly all actives have a fitted effect of over 75% in size
Target sequence (P49798 whole entry, looked up): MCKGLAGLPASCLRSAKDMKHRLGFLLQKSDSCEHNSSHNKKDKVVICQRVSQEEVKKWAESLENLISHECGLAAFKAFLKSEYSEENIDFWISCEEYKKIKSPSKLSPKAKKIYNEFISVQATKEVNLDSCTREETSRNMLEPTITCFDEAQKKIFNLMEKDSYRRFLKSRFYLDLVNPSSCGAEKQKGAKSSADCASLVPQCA
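MLSMR compounds (23 nl, pin-transferred) preincubated 10 min at room temperature with a 500nM (2x) first reagent, then RGS4 at 900nM (2x) plus Transcreener GDP mix added; fluorescence polarization (620/688 nm) read before and after 90 min at 30 °C.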
GLP-1R agonist = activates the human GLP-1 receptor; AID 624172; HEK293 GLP-1R CRE-luciferase, luminescence, 4-6 h; cells express a hypersensitive GLP-1R form; actives 0.007% (n = 380,000); Potency, µM (top dose mostly 45.6 µM), for inactives: at the highest dose activation, actives largely listed as activators; further: % of control where 0% means no effect
Target sequence (P43220 whole entry, looked up): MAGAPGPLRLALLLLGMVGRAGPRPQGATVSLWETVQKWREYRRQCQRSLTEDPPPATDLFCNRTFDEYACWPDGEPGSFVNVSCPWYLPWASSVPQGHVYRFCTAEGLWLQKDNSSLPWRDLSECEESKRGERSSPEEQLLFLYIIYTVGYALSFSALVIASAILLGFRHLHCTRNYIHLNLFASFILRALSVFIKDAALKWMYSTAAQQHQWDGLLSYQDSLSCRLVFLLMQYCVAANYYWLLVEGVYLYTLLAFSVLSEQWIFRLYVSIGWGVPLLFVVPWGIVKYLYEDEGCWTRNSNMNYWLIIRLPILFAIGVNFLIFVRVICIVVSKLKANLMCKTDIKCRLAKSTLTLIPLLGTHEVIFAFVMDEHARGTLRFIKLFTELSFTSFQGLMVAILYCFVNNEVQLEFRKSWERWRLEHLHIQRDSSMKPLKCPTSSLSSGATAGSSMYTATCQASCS
PTHR1 agonist = agonists of human PTHR1 parathyroid hormone receptor | Q03431 | actives 0.075% (n = 410,000) | HEK293 GP2 PTHR1 cells, GloSensor cAMP luminescence, 1 h | Potency, µM (highest dose often 115 µM), inactives show at the highest dose activation, most hits filed as activators; further: nearly all actives have a fitted effect of over 55% in size
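HEK-293-derived GP2 cells expressing PTHR1 and a GloSensor cAMP reporter, 3,000/well, plated overnight, given luciferin plus IBMX (each 0.5 mM as added) for 1 h at 37 °C, then compound for 1 h at 37 °C. Luminescence was read after 15 min at room temperature.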
GLP1R inv ag = acts as inverse agonist at human GLP-1 receptor; actives 1.6% (n = 410,000); HEK293 GLP-1R CRE-luciferase, luminescence, 24 h; GLP-1R form is constitutively active; Potency, µM (highest dose often 38.3 µM), without a hit: top-dose activity change, negative = inhibition, actives largely listed as inhibitors; P43220; further: on the % scale 0 is the no-effect control and ±100 the full control effect; nearly all actives have a fitted effect of over 55% in size
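GLP-1R inverse agonism mode: basal reporter luminescence in engineered HEK293 cells measured after one day of compound exposure at 37 deg C, with a 12 min room-temperature detection step.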
* hit, by the source's call; i = inactive; ? = inconclusive; . = no result given; [ ] = another dose, or the depositor's remark. This is a sample that favours compounds with a hit; in the whole collection about 1.8% have one here. The call rests on the fitted dose curve; in most records, active means well fitted curve in the direction sought with a large enough effect; inconclusive means small, poorly fitted or top-dose-only effect, or another doubt; inactive means no such curve, though single readings can be large; an effect the other way counts as inactive or inconclusive. Potency means the concentration at half of the fitted maximal effect.

SMILES	KAT2A inh	GLP1R cytotox	RGS4 inhibitor	GLP-1R agonist	PTHR1 agonist	GLP1R inv ag
CCCN(S(=O)(=O)c1ccccc1F)S(=O)(=O)c1ccccc1Br	-6.4%	-0.7%	-6.9%	6.5%	-24.8%	?
CC(CNC(=O)c1ccc2nc(Cc3ccccc3)oc2c1)c1ccccc1 (stereo not given)	-6.9%	-13.3%	4.6%	.	-48.4%	11.2µM*
Cc1cccc2c1N1C(=O)c3c(C(=O)O)cccc3C1CC2C (stereo not given)	-1.4%	3.5%	19.2%[11.4 µM]	-12.6%	i	0.2%
CC(NC(=O)COC(=O)c1ccc[nH]c1=O)c1ccccc1 (stereo not given)	1.4%	-11.5%	19.8%	1.2%	-19.6%	2.5%
CC(C)(C)C(=O)CSc1ncnc2c1cnn2Cc1ccccc1	-7.6%	0.8%	-10.0%	21.3%	-21.2%	3.55µM*
O=C(NC1CC2CCCC(C1)N2C(=O)Nc1ccc(Cl)c(C(F)(F)F)c1)C1CC1 (stereo not given)	-6.5%	-15.5%	4.8%	-6.7%	i	10µM*
Cc1cccc(Nc2nc(N3CCCCC3)nc(N3CCCCC3)n2)c1	-3.1%	-0.2%	8.9%	3.3%	i	?
CCNC(=O)C1(C)CCN(C(=O)c2ccccc2C(F)(F)F)C1 (stereo not given)	.	3.6%	.	-1.9%	i	3.1%
O=C1OC(c2ccccc2)(c2ccc3cc(O)ccc3c2)c2ccccc21 (stereo not given)	.	?	-13.5%	-6.5%	-13.2%	?
COC(=O)C1=C[C@@H](C(=O)OC)C2C3=C(C(=O)[C@]2(C)NC(=O)c2ccccc2)[C@H](C)[C@@H]2C(=O)N(C)C(=O)[C@@H]2[C@@H]3C1 (stereo not given in full)	.	.	-4.2%	.	.	.
CCOC(=O)c1sc2nc(CC(=O)OC)nc(N3CCN(c4ccc(OC)cc4)CC3)c2c1C	-11.5%	-7.2%	-7.6%	19.5%	i	3.98µM*
COc1ccc(NC(=O)C2=C(C)C(=O)OC23CCC(C)CC3)cc1Cl (stereo not given)	-7.2%	-6.6%	-32.2%	1.3%	i	7.94µM*
COc1ccc2oc(C(=O)OCC(=O)N(C)Cc3ccccc3)c(C)c2c1	?	17.8%	-5.9%	7.3%	-8.7%	?
O=C(Cn1cc([N+](=O)[O-])nc1[N+](=O)[O-])N1CCN(c2ccccc2)CC1	0.7%	-2.8%	-3.3%	-0.1%	i	-28.5%
COc1ccc(CN2C(=O)C(CC(=O)NC3CCCC3)CC(C(=O)N3CCOCC3)=C2C)cc1 (stereo not given)	.	5.2%	.	-4.2%	4.0%	18.6%
Cn1c2ccccc2c(=O)c2ccc(NCCc3cccs3)cc21	10µM*	42.1%	-28.6%	3.6%	-40.9%	-23.7%
O=C(NCCOc1ccccc1)c1cncc(Br)c1	0.0%	2.5%	-12.8%	6.8%	i	-3.3%
Cc1ccc(C)c(N2CCN(C(=S)Nc3ccc4nc(N5CCN(C)CC5)cc(C)c4c3)CC2)c1	-2.0%	-14.0%	-18.3%	7.8%	i	2.51µM*
O=C1NC(=O)C2(CCc3ccccc32)N1 (stereo not given)	-29.5%	-8.9%	22.8%	-3.2%	i	1.6%
O=C(c1nnsc1S(=O)(=O)c1ccc(Cl)cc1)N1CCOCC1	-5.5%	-7.0%[7.66 µM]	-17.8%	-3.2%	-37.9%	?
CC(C)(C)c1cc(C(=O)N/N=C/c2ccc(O)cc2)n(-c2ccccc2)n1	-7.4%	8.7%	-13.1%	-3.6%	-40.8%	2µM*
CCN1C(=O)c2ccccc2Sc2ccc(C(=O)NCCCN3CCCCC3)cc21	2.2%	-24.3%	-15.3%[56.9 µM]	-3.5%	i	12.6µM*
CC(C)=CCCC(C)CN1CCC(N2CCC(C(=O)N3CCOCC3)CC2)CC1 (stereo not given)	-17.9%	-3.4%	-6.6%	-0.4%	i	2.51µM*
CC1(C)CCC[C@@](C)([C@H]2CC[C@]3(C)[C@@H]2[C@H](O)CC2[C@@]4(C)CC[C@H](O)C(C)(C)[C@@H]4[C@@H](O)C[C@]23C)O1 (stereo not given in full)	0.0%	.	.	.	.	.
O/N=C/c1ccc(OCc2ccccc2)c(Br)c1	-7.5%	2.2%	-51.9%	21.8%	-31.3%	6.0%
SMILES	KAT2A inh	GLP1R cytotox	RGS4 inhibitor	GLP-1R agonist	PTHR1 agonist	GLP1R inv ag
O=C(NC(NC(=O)c1ccccc1)c1cccc([N+](=O)[O-])c1)c1ccccc1	-0.4%	-3.1%	-10.2%	12.5%	i	10.5%
CC1NC(=O)COC1c1ccccc1 (stereo not given)	.	3.8%	.	4.8%	i	1.7%
Cc1ccc(S(=O)(=O)c2cn(Cc3ccccc3Cl)c3ccc(F)cc3c2=O)cc1	0.7%	3.5%	7.3%	.	-34.7%	8.7%
CN(c1ccccc1)S(=O)(=O)c1cccc(C(=O)NCCc2c[nH]c3ccccc23)c1	.	-14.0%	14.3%	-1.0%	-9.3%	8.91µM*
CCCOC(=O)c1c(-c2ccccc2)c(-c2ccccc2)nn(C)c1=O	-11.4%	-10.7%	-37.7%	.	-22.9%	-18.0%
Cc1ccc(C2CC(=O)NC(SCc3ccccc3)=C2C#N)cc1 (stereo not given)	-13.4%	-7.4%	-52.9%	6.2%	-20.2%	8.91µM*
CCOc1ccc(C2c3[nH]c4ccccc4c3CCN2C(=O)CSCc2ccc(F)cc2)cc1 (stereo not given)	0.1%	-12.2%	-7.7%	.	?	2.82µM*
COC(=O)c1c(C(=O)OC)c(-c2ccc(Br)cc2)n2c1CS(=O)C2 (stereo not given)	15.8%	0.9%	-5.1%	-8.0%	-4.4%	7.4%
COCCCNC(=S)N1CCN(C(c2ccccc2)c2ccccc2)CC1	-1.8%	12.9%	-52.6%	3.8%	-41.6%	10µM*
Cc1ccc(S(=O)(=O)c2ccc([N+](=O)[O-])cn2)cc1	-0.1%	?	-30.5%	-4.0%	-21.9%	7.94µM*
OC(COCC(F)(F)C(F)(F)C(F)(F)C(F)F)Cn1c2ccc(Cl)cc2c2cc(Cl)ccc21 (stereo not given)	-1.7%	?	-12.4%	-5.1%	-43.4%	1.78µM*
O=S(=O)(NCC(c1ccco1)N1CCCCC1)c1cccc(C(F)(F)F)c1 (stereo not given)	-0.5%	-1.1%	-15.4%	3.0%	-14.7%	11.2µM*
Cc1ccc2c(c1)NC(=O)[C@@]1(C)[C@@H](c3ccccc3)[C@H]3COc4ccccc4[C@@H]3N1C2=O	-15.6%	6.8%	-5.4%	-2.4%	-15.3%	?
COc1ccc2[nH]cc(CCNC(=O)/C=C/[C@H]3O[C@@H](n4cc(C)c(=O)[nH]c4=O)C[C@@H]3O)c2c1	.	6.7%	.	2.8%	-24.0%	24.6%
Cc1ccccc1CN1C(=O)/C(=C\c2ccc(C(=O)NCCN3CCOCC3)cc2)Sc2ccccc21	-14.2%	39.1%	-13.8%	-2.0%	-19.7%	11.2µM*
CCC/C(=C1/c2ccccc2C(=O)N1c1ccccc1)c1ccc2[nH]ccc2c1	-11.5%	-3.5%	9.8%	-2.7%	-61.6%	4.47µM*

Assay outcomes as filed in PubChem BioAssay.
